From PubChem BioAssay (NCI)
Compounds without any hit were thinned out: in the full panel of roughly 83,000, 20% have a hit.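 Testing used 96-well plates and a 48-hour single-concentration exposure. Example: -40 means 40% of the starting cells died.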 A number with no mark means an inactive call. Calls of active or inactive are those of the source. The calls were made as follows: active = growth percent below 10; inactive = the rest.

How the values were obtained:
Experiment in all cases: NCI-60 one-dose screen, 48 h (100 = growth as untreated, 0 = no growth, -100 = all killed)
Conditions in all cases: 10 µM unless noted
[1] = system: NCI-H23 lung
[2] = system: NCI-H226 lung
[3] = system: NCI-H322M lung
[4] = system: HOP-62 NSCLC
[5] = system: NCI-H460 lung
[6] = system: HOP-92 NSCLC
[7] = system: A549/ATCC NSCLC
[8] = system: 786-0 renal
[9] = system: COLO 205 colon
[10] = system: DU-145 prostate
[11] = system: K-562 leukemia
[12] = system: MALME-3M melanoma
[13] = system: MDA-MB-231 breast
[14] = system: RXF 393 renal
[15] = system: SF-268 CNS
[16] = system: SF-295 CNS
[17] = system: UACC-257 melanoma
[18] = system: M14 melanoma
[19] = system: SF-539 CNS

SMILES | growth [1] | growth [2] | growth [3] | growth [4] | growth [5] | growth [6] | growth [7] | growth [8] | growth [9] | growth [10] | growth [11] | growth [12] | growth [13] | growth [14] | growth [15] | growth [16] | growth [17] | growth [18] | growth [19]
CC(C)CNc1nc(N=[N+]=[N-])nc(NCC(C)C)n1 | 59.9% [100 µM] | 75.8% [100 µM] | 92.5% [100 µM] | 84.1% [100 µM] | 68.8% [100 µM] | -6.14% [100 µM] (active) | 56.3% [100 µM] | 55.5% [100 µM] | 99.2% [100 µM] | 80.1% [100 µM] | 33.5% [100 µM] | 72.7% [100 µM] | 48.5% [100 µM] | 70.8% [100 µM] | 63.3% [100 µM] | 36.5% [100 µM] | 62.7% [100 µM] | 57.7% [100 µM] | –
CCCCCCCCCCCCCCCCCC1=NC(C)(CO)CO1 (stereo not drawn) | 98.2% | 91.1% | 90.4% | 95.9% | 103% | 79.8% | 89.6% | 92.3% | 101% | 102% | 80.7% | 91.5% | 88.8% | 102% | 98.6% | 88.5% | – | 95.8% | 97.7%
Cc1cc2c(cc1C)[n+](Cc1ccc3ccccc3n1)cn2Cc1ccc2ccccc2n1 | 1.58% (active) | 9.61% (active) | 36% | 4.38% (active) | 0.342% (active) | -27.3% (active) | 30.4% | 11.2% | -61.5% (active) | 24.1% | -0.971% (active) | -28% (active) | -7.81% (active) | -6.38% (active) | 16.8% | 5.16% (active) | -16.6% (active) | -13.3% (active) | 14.8%
O=C1C=CC(=O)N1c1ccccc1N1C(=O)C=CC1=O | 115% | 101% | 122% | 94.5% | 111% | 82.8% | 121% | 110% | 57.7% | 110% | 50.2% | 144% | 92.6% | 111% | 97.7% | 125% | 115% | 110% | 100%
O=C1/C(=C/c2cccc(Cl)c2)CCc2ccccc21 | 101% | 98.5% | 98.5% | 105% | 107% | 72.6% | 90.2% | 94.8% | 111% | 106% | 46.4% | 100% | 98.9% | 110% | 99.4% | 85.5% | – | 103% | 103%
Nc1nc(Nc2ccccc2SSc2ccccc2Nc2nc(N)nc(C(Cl)(Cl)Cl)n2)nc(C(Cl)(Cl)Cl)n1 | 54% | 64.6% | 75.3% | -34% (active) | 69.6% | 131% | -42.5% (active) | 70% | 114% | 82.3% | 52.8% | 75% | 44.1% | 67.2% | 50.5% | 27.4% | 100% | 67% | 84.3%
N#Cc1ccccc1C#Cc1ccccc1C#Cc1ccc(OCCCCCCOc2ccc(C#Cc3ccccc3C#Cc3ccccc3C#N)cc2)cc1 | 99.4% | 102% | 105% | 103% | 116% | 91.6% | 94% | 98.4% | 119% | 111% | 96.7% | 102% | 88.5% | 97.7% | 115% | 106% | 103% | 85.8% | 97.6%
Fc1ccccc1C1c2ccccc2-c2nccn21 (stereo not drawn) | 87% | 88.1% | 96.2% | 98.4% | 110% | 61.8% | 94.9% | 89.7% | 111% | 99.2% | 73.9% | 98.2% | 102% | -1.68% (active) | 109% | 89.3% | 96.6% | 104% | 98.9%
CC(C)OP(=O)(OC(C)C)c1ncc(-c2ccc(C(F)(F)F)cc2)c(NC2CCCCCC2)n1 | -47.6% [33.3 µM] (active) | -50.3% [33.3 µM] (active) | -70% [33.3 µM] (active) | -27.1% [33.3 µM] (active) | -64.5% [33.3 µM] (active) | -93.7% [33.3 µM] (active) | -33.6% [33.3 µM] (active) | -67.6% [33.3 µM] (active) | -78% [33.3 µM] (active) | -81.2% [33.3 µM] (active) | -22.1% [33.3 µM] (active) | -85% [33.3 µM] (active) | -8.63% [33.3 µM] (active) | -85.7% [33.3 µM] (active) | -90.6% [33.3 µM] (active) | -85.6% [33.3 µM] (active) | -41.1% [33.3 µM] (active) | -90.2% [33.3 µM] (active) | –
CCN(CC)c1ccc(N=C2C=CC(=O)C=C2NC(C)=O)cc1 | 92.9% | 93.7% | 105% | 107% | 106% | 104% | 100% | 111% | 96.8% | 111% | 77.9% | 142% | 81.7% | 94.8% | 94% | 115% | 90.7% | 109% | 95.3%
C[C@@H]1[C@H]2[C@H](C=C3[C@@H]4CC[C@H]5Cc6nc7c(nc6C[C@]5(C)[C@H]4C[C@@H](O)[C@@]32C)C[C@@H]2CC[C@H]3C4=C[C@@H]5O[C@@]6(CC[C@](C)(CO)O6)[C@@H](C)[C@@]5(O)[C@@]4(C)[C@H](O)C[C@@H]3[C@@]2(C)C7)O[C@]12CCC(C)(C)O2 | 33.6% | 20.7% | 27.8% | -24.5% (active) | 0.313% (active) | -4.69% (active) | 12.8% | -25.3% (active) | -39.3% (active) | 45.2% | -7.07% (active) | 38.8% | -0.32% (active) | -44.4% (active) | 31.2% | -63.4% (active) | 26.6% | 8.26% (active) | 3.28% (active)
CC(=O)c1nn(-c2ccccc2)c(=Nc2ccccc2)cc1C | 107% | 98.1% | 103% | 91.7% | 101% | 55.2% | 99.7% | 107% | 109% | 107% | 97.3% | 120% | 90.2% | 102% | 114% | 86.9% | – | 120% | 107%
O=C(O)C1C(c2ccccc2)c2ccccc2C(O)C1CO (stereo not drawn) | 106% | 105% | 112% | 107% | 111% | 89.1% | 111% | 107% | 99.7% | 136% | 111% | 146% | 94.9% | 123% | 116% | 120% | 98.9% | 99.5% | 99.7%
O=C1c2cccc3c([N+](=O)[O-])ccc(c23)C(=O)N1CCCCl | -74.8% [100 µM] (active) | -54.1% [100 µM] (active) | -96.2% [100 µM] (active) | -92.4% [100 µM] (active) | -34.7% [100 µM] (active) | -82.5% [100 µM] (active) | -73.7% [100 µM] (active) | -83.8% [100 µM] (active) | -80.4% [100 µM] (active) | -82.1% [100 µM] (active) | -25.8% [100 µM] (active) | -73.9% [100 µM] (active) | -93.1% [100 µM] (active) | -83.3% [100 µM] (active) | -78.9% [100 µM] (active) | -92% [100 µM] (active) | -97% [100 µM] (active) | -85.6% [100 µM] (active) | –
COc1ccc(C2=NN(C=O)C(c3cccc(Nc4ccnc5cc(Cl)ccc45)c3)C2)cc1 (stereo not drawn) | 23.5% | 39.7% | 45.8% | 13.2% | 14.3% | 36.9% | 30.2% | 28.5% | 0.0234% (active) | 33.2% | 6.65% (active) | 25.2% | 42.4% | 17.2% | 41.2% | 0.467% (active) | 23.2% | 19.1% | 9.03% (active)
O=CNc1ccc2c(c1)Cc1cc([N+](=O)[O-])ccc1-2 | 37.9% | 66.5% | 9.9% (active) | 26.5% | 15.8% | 42.4% | 18.6% | 38.1% | 1.14% (active) | 0.835% (active) | 21.3% | 11.4% | 34.4% | -14.6% (active) | 42% | 16.3% | 59.3% | -15.7% (active) | 27.9%
